Measurements as given in PubChem BioAssay (NCATS).
Several values for one entry are separate records, joined by “and”; a condition that tells them apart may be missing. Identical values can stand only once. Inconclusive results are not listed. Activity calls are given as the source filed them. Calls come from the whole dose curve; as a rule, active = well fitted curve in the direction sought with a large enough effect; inconclusive = small, poorly fitted or top-dose-only effect, or another doubt; inactive = no such curve, though single readings can be large; an effect the other way counts as inactive or inconclusive.

Experiment: Primary qHTS for inhibitors of nuclear receptor binding SET domain protein 2 (NSD2) in an isogenic RCH-ACV NSD2 p.E1099K mutant (9B) (AID 1645876)
Conditions: RCH-ACV NSD2 E1099K (9B) viability, CellTiter-Glo, 72 h; series mostly up to 44.9 µM
Note: nearly all actives have a fitted effect of over 70% in size.
Potency is the fitted concentration of half-maximal effect.

Question: With `CC(C)c1cc(-c2n[nH]c(=O)n2-c2ccc3c(ccn3C)c2)c(O)cc1O` as the compound, how does the Potency read?
Answer: Its Potency is 25.8 nM (active) and 29.5 nM (active).

Question: With `COc1cc(C(=O)N2CCC(N3CCN(C)CC3)CC2)ccc1Nc1ncc2c(n1)N(C)c1ccccc1C(=O)N2C` as the compound, how does the Potency read?
Answer: Its Potency is 1.15 µM (active) and 1.48 µM (active).

Question: For `CNC(=O)CN1CCC(Oc2cc3c(Nc4cccc(Cl)c4F)ncnc3cc2OC)CC1`, which Potency is on record?
Answer: The Potency was 16.3 µM (active) and 18.6 µM (active).

Question: Which Potency does the source give for `O=C(Cc1ccc(-c2ccc(OCCN3CCOCC3)cc2)cn1)NCc1ccccc1` here?
Answer: Its Potency is 459 nM (active) and 105 nM (active).

Question: With `O=C(O)C1(Cc2cccc(Nc3nccs3)n2)CCC(Oc2cccc(Cl)c2F)CC1` (stereo not given) as the compound, how does the Potency read?
Answer: Its Potency is 1.45 µM (active).

Question: For `NC(=O)c1cccc2cn(-c3ccc([C@@H]4CCCNC4)cc3)nc12`, which Potency is on record?
Answer: The Potency was 4.59 µM (active) and 2.63 µM (active).

Question: Which Potency does the source give for `Cn1c(CNc2ccc(C(=N)N)cc2)nc2cc(C(=O)N(CCC(=O)O)c3ccccn3)ccc21` here?
Answer: The Potency was “inactive”.

Question: For `CCS(=O)(=O)c1cccc(-c2cc(C(=O)NC3CCN(C)CC3)c(C)c3[nH]c4ncc(C)cc4c23)c1`, which Potency is on record?
Answer: The Potency was 113 nM (active) and 166 nM (active).

Question: Which Potency does the source give for `CN1CCC(CNc2ccc3ncc(-c4cccc(OC(F)(F)F)c4)n3n2)CC1` here?
Answer: The Potency was 2.58 µM (active) and 4.68 µM (active).

Question: Which Potency does the source give for `CCn1cc(-c2ccnc3[nH]c(-c4cccc(CN(C)C)c4)cc23)c(-c2ccc(NC(=O)N(C)C)cc2)n1` here?
Answer: The Potency was 112 nM (active) and 1.86 µM (active).

Question: Which Potency does the source give for `CC1COC2(CCN(c3nc(=O)c4cc(C(F)(F)F)cc([N+](=O)[O-])c4s3)CC2)O1` (stereo not given) here?
Answer: Its Potency is “inactive”.

Question: With `Cc1cc(CN2CCN(c3c(Br)cnc4nc(-c5ccc(N6CCN(C)CC6)cc5)[nH]c34)CC2)no1` as the compound, how does the Potency read?
Answer: The Potency was 205 nM (active) and 468 nM (active).

Question: For `O=C(c1ccc(Nc2nccc(-c3cc4ccccc4s3)n2)cc1)N1CCC(N2CCCC2)CC1`, which Potency is on record?
Answer: The Potency was 1.45 µM (active) and 1.66 µM (active).

Question: Which Potency does the source give for `COc1cc(-c2nn(C3CCC(N4CCN(C(C)=O)CC4)CC3)c3ncnc(N)c23)ccc1NC(=O)c1cc2ccccc2n1C` (stereo not given) here?
Answer: Its Potency is 183 nM (active) and 590 nM (active).

Question: Which Potency does the source give for `COc1ccc(CC2c3cc(OC)c(OC)cc3CC[N+]2(C)CCC(=O)OCCCCCOC(=O)CC[N+]2(C)CCc3cc(OC)c(OC)cc3C2Cc2ccc(OC)c(OC)c2)cc1OC` (stereo not given) here?
Answer: The Potency was 23.5 µM (active).

Question: Which Potency does the source give for `Cc1coc2c1C(=O)C(=O)c1c-2ccc2c1CCCC2(C)C` here?
Answer: The Potency was “inactive”.

Question: For `COc1cccc(-c2ccc(NC(=O)C3=C(C(=O)O)CCC3)c(F)c2)c1`, which Potency is on record?
Answer: The Potency was 5.78 µM (active) and 2.95 µM (active).

Question: Which Potency does the source give for `Cc1cc(Nc2ncnc3ccc(-c4ccc(CNCCS(C)(=O)=O)o4)cc23)ccc1Oc1ccn2ncnc2c1` here?
Answer: Its Potency is 16.3 µM (active) and 16.6 µM (active).

Question: With `C=CC(=O)Nc1cc2c(Nc3ccc(F)c(Cl)c3)ncnc2cc1OCCCN1CCOCC1` as the compound, how does the Potency read?
Answer: The Potency was 1.68 µM (active) and 2.95 µM (active).

Question: With `CC(C)Nc1cc(C(F)(F)F)cc2nc(NC(=O)c3cccnc3)nn12` as the compound, how does the Potency read?
Answer: The Potency was “inactive”.

Question: For `C=CCn1c(=O)c2cnc(Nc3ccc(N4CCN(C)CC4)cc3)nc2n1-c1cccc(C(C)(C)O)n1`, which Potency is on record?
Answer: Its Potency is 290 nM (active) and 372 nM (active).

Question: With `Cc1ccc(CN2CCNCC2)cc1NC(=O)CNc1ccc(F)c(F)c1` as the compound, how does the Potency read?
Answer: The Potency was “inactive”.

Question: For `CNC(=O)c1ccc(-c2cnc3ncc(Cc4ccc5ncccc5c4)n3n2)cc1F`, which Potency is on record?
Answer: The Potency was “inactive”.

Question: With `COc1cc(C(=O)NS(=O)(=O)c2ccccc2C)ccc1Cc1cn(C)c2ccc(NC(=O)OC3CCCC3)cc12` as the compound, how does the Potency read?
Answer: The Potency was “inactive”.

Question: For `CNc1nccc(-c2cccnc2Oc2cc(C(=O)Nc3cccc(C(F)(F)F)c3)ccc2C)n1`, which Potency is on record?
Answer: The Potency was 2.58 µM (active) and 3.72 µM (active).

Question: With `NC1(Cc2ccc(Cl)cc2)CCN(c2ncnc3[nH]ccc23)CC1` as the compound, how does the Potency read?
Answer: The Potency was 9.34 µM (active).

Question: With `COc1cc2c(Oc3ccc(NC(=O)C4(C(=O)Nc5ccc(F)cc5)CC4)cc3F)ccnc2cc1OCCCN1CCOCC1` as the compound, how does the Potency read?
Answer: Its Potency is 515 nM (active) and 1.32 µM (active).

Question: With `Clc1cccc(-c2nnnn2Cc2cccnc2)c1Cl` as the compound, how does the Potency read?
Answer: The Potency was “inactive”.

Question: Which Potency does the source give for `CNC(=O)c1ccccc1Nc1nc(Nc2ccc(N3CCOCC3)cc2OC)ncc1Cl` here?
Answer: The Potency was 2.05 µM (active) and 2.35 µM (active).

Question: With `C=C1C(=CC=C2CCC[C@]3(C)[C@@H]([C@H](C)C=C[C@H](C)C(C)C)CC[C@@H]23)C[C@@H](O)C[C@@H]1O` as the compound, how does the Potency read?
Answer: Its Potency is “inactive”.

Question: For `CC1(O)CC(c2nc(-c3ccc4ccc(-c5ccccc5)nc4c3)c3c(N)nccn23)C1` (stereo not given), which Potency is on record?
Answer: Its Potency is 12.9 µM (active).

Question: For `CC(C)(O)c1cc2nc(-c3cnc(N)nc3)nc(N3CCOCC3)c2s1`, which Potency is on record?
Answer: The Potency was 0.372 µM (active).

Experiment: Primary qHTS for inhibitors of nuclear receptor binding SET domain protein 2 (NSD2) in an RCH-ACV wild type WT cells (2C) (AID 1645877)
Conditions: RCH-ACV (leukaemia line) NSD2 WT (2C) viability, CellTiter-Glo, 72 h; series mostly up to 44.9 µM

Question: With `CC(C)c1cc(-c2n[nH]c(=O)n2-c2ccc3c(ccn3C)c2)c(O)cc1O` as the compound, how does the Potency read?
Answer: Its Potency is 25.8 nM (active) and 29.5 nM (active).

Question: With `COc1cc(C(=O)N2CCC(N3CCN(C)CC3)CC2)ccc1Nc1ncc2c(n1)N(C)c1ccccc1C(=O)N2C` as the compound, how does the Potency read?
Answer: The Potency was 1.45 µM (active) and 1.86 µM (active).

Question: For `O=C(Cc1ccc(-c2ccc(OCCN3CCOCC3)cc2)cn1)NCc1ccccc1`, which Potency is on record?
Answer: The Potency was 258 nM (active) and 105 nM (active).

Question: With `Cn1c(CNc2ccc(C(=N)N)cc2)nc2cc(C(=O)N(CCC(=O)O)c3ccccn3)ccc21` as the compound, how does the Potency read?
Answer: Its Potency is “inactive”.

Question: With `CCS(=O)(=O)c1cccc(-c2cc(C(=O)NC3CCN(C)CC3)c(C)c3[nH]c4ncc(C)cc4c23)c1` as the compound, how does the Potency read?
Answer: The Potency was 35.8 nM (active) and 41.7 nM (active).

Question: Which Potency does the source give for `CN1CCC(CNc2ccc3ncc(-c4cccc(OC(F)(F)F)c4)n3n2)CC1` here?
Answer: The Potency was 2.05 µM (active) and 3.32 µM (active).

Question: With `CC1COC2(CCN(c3nc(=O)c4cc(C(F)(F)F)cc([N+](=O)[O-])c4s3)CC2)O1` (stereo not given) as the compound, how does the Potency read?
Answer: The Potency was “inactive”.

Question: With `Cc1cc(CN2CCN(c3c(Br)cnc4nc(-c5ccc(N6CCN(C)CC6)cc5)[nH]c34)CC2)no1` as the compound, how does the Potency read?
Answer: The Potency was 145 nM (active) and 296 nM (active).

Question: For `O=C(c1ccc(Nc2nccc(-c3cc4ccccc4s3)n2)cc1)N1CCC(N2CCCC2)CC1`, which Potency is on record?
Answer: Its Potency is 1.63 µM (active) and 1.66 µM (active).

Question: For `COc1ccc(CC2c3cc(OC)c(OC)cc3CC[N+]2(C)CCC(=O)OCCCCCOC(=O)CC[N+]2(C)CCc3cc(OC)c(OC)cc3C2Cc2ccc(OC)c(OC)c2)cc1OC` (stereo not given), which Potency is on record?
Answer: The Potency was 23.5 µM (active).

Question: With `COc1cccc(-c2ccc(NC(=O)C3=C(C(=O)O)CCC3)c(F)c2)c1` as the compound, how does the Potency read?
Answer: Its Potency is 6.49 µM (active) and 3.72 µM (active).

Question: For `Cc1cc(Nc2ncnc3ccc(-c4ccc(CNCCS(C)(=O)=O)o4)cc23)ccc1Oc1ccn2ncnc2c1`, which Potency is on record?
Answer: The Potency was 10.3 µM (active) and 14.8 µM (active).

Question: Which Potency does the source give for `C=CC(=O)Nc1cc2c(Nc3ccc(F)c(Cl)c3)ncnc2cc1OCCCN1CCOCC1` here?
Answer: The Potency was 1.5 µM (active) and 2.95 µM (active).

Question: For `C=CCn1c(=O)c2cnc(Nc3ccc(N4CCN(C)CC4)cc3)nc2n1-c1cccc(C(C)(C)O)n1`, which Potency is on record?
Answer: Its Potency is 230 nM (active) and 468 nM (active).

Question: Which Potency does the source give for `Cc1ccc(CN2CCNCC2)cc1NC(=O)CNc1ccc(F)c(F)c1` here?
Answer: Its Potency is “inactive”.

Question: With `CNC(=O)c1ccc(-c2cnc3ncc(Cc4ccc5ncccc5c4)n3n2)cc1F` as the compound, how does the Potency read?
Answer: The Potency was “inactive”.

Question: With `COc1cc(C(=O)NS(=O)(=O)c2ccccc2C)ccc1Cc1cn(C)c2ccc(NC(=O)OC3CCCC3)cc12` as the compound, how does the Potency read?
Answer: The Potency was “inactive”.

Question: With `CNc1nccc(-c2cccnc2Oc2cc(C(=O)Nc3cccc(C(F)(F)F)c3)ccc2C)n1` as the compound, how does the Potency read?
Answer: The Potency was 4.09 µM (active).

Question: With `NC1(Cc2ccc(Cl)cc2)CCN(c2ncnc3[nH]ccc23)CC1` as the compound, how does the Potency read?
Answer: The Potency was 8.33 µM (active).

Question: With `Clc1cccc(-c2nnnn2Cc2cccnc2)c1Cl` as the compound, how does the Potency read?
Answer: The Potency was “inactive”.

Question: For `C=C1C(=CC=C2CCC[C@]3(C)[C@@H]([C@H](C)C=C[C@H](C)C(C)C)CC[C@@H]23)C[C@@H](O)C[C@@H]1O`, which Potency is on record?
Answer: Its Potency is “inactive”.

Question: Which Potency does the source give for `CC1(O)CC(c2nc(-c3ccc4ccc(-c5ccccc5)nc4c3)c3c(N)nccn23)C1` (stereo not given) here?
Answer: The Potency was 18.3 µM (active).

Question: Which Potency does the source give for `CC(C)(O)c1cc2nc(-c3cnc(N)nc3)nc(N3CCOCC3)c2s1` here?
Answer: Its Potency is 0.372 µM (active).
